From PubChem BioAssay
Dicer processing = inhibitors of human Dicer processing of pre-microRNA. AID 1347074. hit rate 6% among 47,000. cat-ELCCA pre-miR-21 Dicer processing, chemiluminescence; active compounds read high. z-score at 25 µM. Q9UPY3; in the data active = z-score above about 3, passing the limit was not always enough;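 also: plate controls were vehicle for no effect and no enzyme for full effect; higher signal means more uncleaved substrate so more Dicer inhibition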
Target sequence (Q9UPY3 whole entry, looked up): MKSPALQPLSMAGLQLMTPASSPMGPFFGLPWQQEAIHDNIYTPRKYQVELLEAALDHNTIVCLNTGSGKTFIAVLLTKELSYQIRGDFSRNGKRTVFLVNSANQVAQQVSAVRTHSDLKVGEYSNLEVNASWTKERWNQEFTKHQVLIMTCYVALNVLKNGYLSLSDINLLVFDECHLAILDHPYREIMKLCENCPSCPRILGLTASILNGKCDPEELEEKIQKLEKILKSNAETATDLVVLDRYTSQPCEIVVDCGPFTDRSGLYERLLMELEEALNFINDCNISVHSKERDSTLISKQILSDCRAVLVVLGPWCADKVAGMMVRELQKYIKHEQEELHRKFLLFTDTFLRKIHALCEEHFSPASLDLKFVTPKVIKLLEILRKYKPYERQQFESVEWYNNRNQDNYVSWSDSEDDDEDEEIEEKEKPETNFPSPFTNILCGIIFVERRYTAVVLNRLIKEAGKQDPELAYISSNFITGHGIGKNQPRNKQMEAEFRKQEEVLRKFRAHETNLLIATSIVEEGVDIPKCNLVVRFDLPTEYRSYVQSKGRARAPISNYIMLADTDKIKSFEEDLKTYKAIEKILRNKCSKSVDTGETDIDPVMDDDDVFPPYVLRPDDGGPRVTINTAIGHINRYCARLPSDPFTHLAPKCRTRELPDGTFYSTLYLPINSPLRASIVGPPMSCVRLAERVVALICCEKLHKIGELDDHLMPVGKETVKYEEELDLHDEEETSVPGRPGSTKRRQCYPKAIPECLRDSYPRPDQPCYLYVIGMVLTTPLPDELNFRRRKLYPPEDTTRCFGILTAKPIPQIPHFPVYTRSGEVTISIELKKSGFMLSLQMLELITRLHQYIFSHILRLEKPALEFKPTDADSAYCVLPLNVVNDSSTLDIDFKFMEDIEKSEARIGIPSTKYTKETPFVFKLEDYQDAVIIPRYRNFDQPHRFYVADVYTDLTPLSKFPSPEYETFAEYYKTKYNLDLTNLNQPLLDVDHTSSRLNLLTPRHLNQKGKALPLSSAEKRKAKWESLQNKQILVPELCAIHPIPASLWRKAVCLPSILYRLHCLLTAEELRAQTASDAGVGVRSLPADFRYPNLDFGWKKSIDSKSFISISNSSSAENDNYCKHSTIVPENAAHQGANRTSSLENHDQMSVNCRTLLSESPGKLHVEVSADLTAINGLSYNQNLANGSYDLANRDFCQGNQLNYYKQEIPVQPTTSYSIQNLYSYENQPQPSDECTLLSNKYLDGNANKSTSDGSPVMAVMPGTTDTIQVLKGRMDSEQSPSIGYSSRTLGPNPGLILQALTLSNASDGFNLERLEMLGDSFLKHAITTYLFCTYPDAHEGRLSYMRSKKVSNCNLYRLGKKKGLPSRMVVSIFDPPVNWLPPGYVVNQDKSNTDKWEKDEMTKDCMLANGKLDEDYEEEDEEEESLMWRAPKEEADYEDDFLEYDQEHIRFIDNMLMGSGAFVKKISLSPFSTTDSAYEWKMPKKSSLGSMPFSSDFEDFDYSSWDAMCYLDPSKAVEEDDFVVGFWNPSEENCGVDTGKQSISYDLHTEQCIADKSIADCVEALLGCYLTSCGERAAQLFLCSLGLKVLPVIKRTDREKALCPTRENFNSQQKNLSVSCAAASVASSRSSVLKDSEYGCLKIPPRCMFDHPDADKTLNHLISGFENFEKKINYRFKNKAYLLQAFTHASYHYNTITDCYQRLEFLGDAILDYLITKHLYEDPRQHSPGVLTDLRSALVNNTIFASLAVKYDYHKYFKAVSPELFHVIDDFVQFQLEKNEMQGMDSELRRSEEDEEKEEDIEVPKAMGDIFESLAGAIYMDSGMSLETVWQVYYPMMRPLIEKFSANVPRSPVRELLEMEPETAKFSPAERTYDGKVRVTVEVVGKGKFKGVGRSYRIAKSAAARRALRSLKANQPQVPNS
An asterisk follows results filed as active; ! = not active in a repeat. This is one part of a sample in which hits are shown more often than they occur.

SMILES | Dicer processing
COc1ccc(Br)cc1C1SCCN1S(=O)(=O)c1cccc(C)c1 (configuration not stated) | 2.9
O=S(=O)(c1ccccc1)N1CCCC1c1cccs1 (configuration not stated) | -0.38
O=[N+]([O-])c1cc(C(F)(F)F)ccc1S(=O)(=O)c1ccc(Cl)cc1 | 2
COc1ccc(C2C(C#N)=C(C)NC3=C2C(=O)CC(c2ccc(Cl)cc2)C3)cc1 (configuration not stated) | 0.16
O=C(O)CSCC(=O)Nc1cccnc1 | 5.6*
Cc1ccc(S(=O)(=O)NNC(=S)Nc2ccc(Cl)cc2)cc1 | 6.1*
Cc1[nH]c2ccc(Cl)cc2c(=O)c1CN1CCCC(C)C1 (configuration not stated) | 2.2
Cc1ccc(C(=O)C2CCN(C(=S)Nc3ccc(Cl)cc3Cl)CC2)cc1 | -0.88
Nc1nc(-c2ccccc2O)cs1 | 4.5*
CCCCc1n(CC(=O)c2ccccc2)c2ccccc2[n+]1C | 0.12
O=C1CCc2cc(-c3csc(/N=C/NO)n3)ccc2N1 | -0.07
COC(=O)C(=Cc1ccc(-c2cc(C(F)(F)F)ccc2Cl)o1)C(=O)OC | -0.84
COc1ccc(Oc2coc3cc(OC(=O)c4cccs4)ccc3c2=O)cc1 | 1.3
Cc1ccc(-c2cc(O)cc3sc(=O)oc23)cc1C | 6.6*
O=C(NCCc1ccccc1)c1cc2cccc([N+](=O)[O-])c2[nH]1 | 0.35
Cc1ccc(C(=O)CSc2n[nH]c(-c3ccco3)n2)c(C)c1 | -0.59
COc1ccc2cc(C(=O)c3ccc(Cl)cc3)oc2c1 | 1.4
O=C1c2ccccc2C(=O)c2c(NCCc3ccc(O)cc3)ccc(NCCc3ccc(O)cc3)c21 | -1.4
COc1ccc(-c2cc(-c3ccc(C)cc3)[nH]c(=S)c2C#N)cc1 | 0.56
Cn1c(=O)c2c(nc(NCCO)n2CCCc2ccccc2)n(C)c1=O | -0.3
Clc1ccc(-n2ncnc2-c2ccccc2)cc1 | -0.28
O=C1CCCC2=C1C(c1ccncc1)n1nc(-c3cccc(Cl)c3)nc1N2 (configuration not stated) | -0.3
CCOC(=O)Nc1ccc2c(c1)N(C(=O)NC)c1ccccc1CC2 | 3.5*
OCCCNCC(O)CN1c2ccccc2Sc2ccccc21 (configuration not stated) | 2.3
O/N=C1/c2ccccc2-c2ccc(I)cc21 | 4.8
SMILES | Dicer processing
O=C(Cn1c(=O)sc2ccccc21)Nc1nc(-c2ccc(Br)cc2)cs1 | -0.5
CCc1ccnc(NS(=O)(=O)c2ccccc2)c1 | 3.8*
C=CCN1C(=O)C(O)(c2c[nH]c3ccccc23)c2ccccc21 (configuration not stated) | 1.8
COC(=O)c1cccc(COC(=O)CCc2nc3ccccc3[nH]c2=O)c1 | 1.9
Cc1cccc(N2C(=O)C3C(c4ccccc4)OC4(C(=O)c5ccccc5C4=O)C3C2=O)c1C (configuration not stated) | -1.5
CCCC(=O)c1ccc(NC(C)=O)cc1O | 0.35
NNC(=S)Nc1ccc(Br)c(Cl)c1 | 5
CC1(C)CC(=O)C2=C(C1)OC1=C(C(=O)CC(C)(C)C1)C2c1ccc(Br)cc1 | 0.76
NC(=O)c1cc[n+](CC2=C(C(=O)O)N3C(=O)[C@@H](NC(=O)[C@@H](c4ccccc4)S(=O)(=O)[O-])[C@H]3SC2)cc1 | 3.7*!
COc1ccc(-c2noc(-c3ccc(C)c(C)c3)n2)cc1OC | 1.5
COC(=O)CSCC(=O)Nc1scc(C)c1C(N)=O | -1.3
CS/C(=N/S(=O)(=O)c1ccc(-n2nc(C(F)(F)F)cc2-c2cccs2)cc1)NNC(=O)Nc1ccccc1 | 4.4*
Cc1nc(Nc2ncc3c(n2)CC(c2ccccc2)CC3=O)nc2ccccc12 (configuration not stated) | 1.3
Fc1ccccc1CN1CCN(CCCc2ccccc2)CC1 | 2.5
C#Cc1cccc(NC(=S)NNC(=S)Nc2cccc(C#C)c2)c1 | 8.9*
COc1ccc(C(=O)c2coc3ccc(O)cc23)cc1 | 5.4*
c1ccc(-c2nc(NC3CCCCC3)c3ccccc3n2)cc1 | 0.99
O=S(Cc1c(Cl)cccc1Cl)c1ccc(C(F)(F)F)cn1 (configuration not stated) | -1.2
CCOC(=O)c1sc(N2C(=O)c3oc4ccc(C)cc4c(=O)c3C2c2ccc(O)cc2)nc1C (configuration not stated) | 0.43
c1ccc(-c2nc3c4c5c(sc4ncn3n2)CCCC5)cc1 | 1.2
Cc1nc2c(cnn2-c2ccccc2)c(=O)n1/N=C/c1ccccc1 | -0.04
Cc1nc(Nc2ccccc2)nc(=O)n1-c1ccccc1 | 1.5
CN(Cc1ccccc1)S(=O)(=O)Cc1ccccc1 | 0.64
CCOC(=O)c1c(C)n(C)c2cc(CN(C)C)c(O)c(S(=O)(=O)c3ccccc3)c12 | 3.8*
CSc1sc(Br)c2c1/C(=N/OC(=O)c1ccc(Cl)cc1)CC(C)(C)C2 | 0.2
SMILES | Dicer processing
CN(C(=O)CC#N)c1ccc(F)cc1F | -0.21
Cn1c(=O)c2c(nc(NCCCO)n2Cc2ccc(Br)cc2)n(C)c1=O | 2.1
CC1=C(C(=O)OCc2ccccc2)C(c2ccc3ccccc3c2)N(C)C(=O)N1C (configuration not stated) | -0.4
O=C(OCc1ccccc1)c1cnc(N2CCOCC2)nc1C(F)(F)F | -1.8
Cc1nc(C(F)(F)F)ccc1C(=O)N1C=CC(C(F)(F)F)=NCC1 | 0.47
Cc1ccc(N=Cc2cc(-c3ccccc3)sc2O)c(C)c1 | 0.91
Clc1cc(Cl)c(N/N=C2\CCCc3occc32)c(Cl)c1 | 2
CN(C)c1ccc(CNCCC(c2ccccc2)C2CCOC(C)(C)C2)cc1 (configuration not stated) | -0.19
Cc1ccnc(NC(=O)CCC(=O)O)c1 | 0.53
Nc1c(Cl)ncnc1NCCCn1ccnc1 | -2.9
CCCN1C(=O)C2(/C(=C(/O)c3ccc(OC)cc3)C(=O)C(=O)N2CCCN(C)C)c2ccccc21 (configuration not stated) | 1.3
COc1ccc(-c2cc(=O)c3c(=O)n(-c4ccccc4)[nH]c3[nH]2)cc1 | -1
COc1ccc(Br)cc1C1C(C#N)=C(N)Oc2cc(O)ccc21 (configuration not stated) | 0.58
Cc1cc(C)cc(NC(=O)/C=C/C(=O)O)c1 | 7.1*
COc1ccc(COC(=O)C2=C(C)NC3=C(C(=O)CC(C)(C)C3)C2c2ccc3c(c2)OCO3)cc1 (configuration not stated) | -0.07
Cc1ccc(N2CCn3c2nc2c3c(=O)n(CC(=O)O)c(=O)n2C)cc1C | 0.52
CCCNC(=O)CN1C(=O)NC2NC(=O)NC21 (configuration not stated) | 4*
CCOC(=O)c1c(C)n(-c2ccccc2)c2cc(Br)c(O)cc12 | 3.7*
Cn1cccc1CNCC(O)C(F)(F)F (configuration not stated) | -0.06
CN(C(=O)Cn1c(-c2nonc2N)nc2ccccc21)c1ccccc1 | 4.1*
N/C(=N\S(=O)(=O)c1cc(C(F)(F)F)cc(C(F)(F)F)c1)c1ccccc1 | 0.93
O=C1CC(c2ccccc2)CC2=C1C(c1ccco1)n1ncnc1N2 (configuration not stated) | 3.9*
N#CC(=C1SCCS1)S(=O)(=O)Cc1ccco1 | -0.54
Cn1c(=O)c2c(ncn2CC(=O)NCc2ccncc2)n(C)c1=O | 1.7
Cc1ccc(Cl)cc1N1C(=O)c2ccncc2C1=O | 3.4*
Cc1nc(-c2cc3ccccc3[nH]c2=O)no1 | -1
CSc1ssc(=Nc2ccc(Cl)cc2)c1-c1ccccc1 | -0.57
O=S(=O)(c1ccc(Cl)cc1)N1CCC(Cc2ccccc2)CC1 | 0.13
O=C(N/N=C/c1cc([N+](=O)[O-])ccc1N1CCCC1)c1ccccc1 | -0.89
